Luc counter = Counterscreen for Luciferase (Kinase-Glo TM) Inhibition. Potency, µM (titrated, usually from 38.3 µM), for inactives: at the highest dose activity change, negative = inhibition, most hits filed as inhibitors. AID 1379, 2008. 0.28% of 200,000 active. Kinase-Glo luciferase, ATP luminescence, 8 min; note: nearly all actives have a fitted effect of over 60% in size
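Inhibition of Kinase-Glo luciferase light generation was assessed at 10 uM ATP in pH 7.2 imidazole buffer, with luminescence measured after eight minutes at ambient temperature.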
VP16 counter = VP16 counterscreen qHTS for inhibitors of ROR gamma transcriptional activity. Drosophila S2 Gal4-VP16 UAS-luciferase, luminescence, 20 h. Potency, µM (doses to about 53.6 µM), inactives show at the highest dose activity, negative = inhibition, most hits filed as inhibitors. 3.5% of 310,000 active;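 note: Gal4-VP16 expression switched on by copper sulfate through the metallothionein promoter; nearly all actives have a fitted effect of over 50% in size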
RORgamma inh = qHTS for inhibitors of ROR gamma transcriptional activity; AID 2551, 2010; Potency, µM (top dose mostly 53.6 µM), for inactives: top-dose activity change, negative = inhibition, most hits filed as inhibitors; Nuclear receptor ROR-gamma (Mus musculus), P51450; Drosophila S2 Gal4-RORgamma UAS-luciferase reporter, 20 h; 5.4% of 310,000 active; note: nearly all actives have a fitted effect of over 60% in size
Target sequence (P51450 whole entry, looked up, the tested form may be a part): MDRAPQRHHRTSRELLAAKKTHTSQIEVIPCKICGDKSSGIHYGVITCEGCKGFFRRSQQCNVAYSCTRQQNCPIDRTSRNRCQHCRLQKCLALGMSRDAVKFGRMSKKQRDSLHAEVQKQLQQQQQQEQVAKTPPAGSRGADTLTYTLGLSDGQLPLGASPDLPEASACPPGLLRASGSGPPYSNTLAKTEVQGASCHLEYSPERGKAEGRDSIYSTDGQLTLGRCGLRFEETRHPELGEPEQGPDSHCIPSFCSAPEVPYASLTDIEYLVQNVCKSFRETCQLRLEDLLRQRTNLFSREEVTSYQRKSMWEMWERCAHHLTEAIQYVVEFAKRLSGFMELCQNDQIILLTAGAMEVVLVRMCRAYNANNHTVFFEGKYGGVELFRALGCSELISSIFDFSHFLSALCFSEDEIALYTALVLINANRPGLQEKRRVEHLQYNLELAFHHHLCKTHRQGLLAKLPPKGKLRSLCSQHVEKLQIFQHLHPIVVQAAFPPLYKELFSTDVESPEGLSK
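Stable Schneider cell line, Gal4 DNA-binding domain fused to ROR gamma, UAS-luciferase. Cmpd 1 hr RT → CuSO4 700 uM final → 20 hr RT → luciferase reagent 10 min → luminescence.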
* = called active by the depositor; ? = inconclusive; . = not tested or not shown; [ ] = remark or other dose. An excerpt weighted towards active compounds, which were near 6.4% of everything screened. Calls come from the whole dose curve; as a rule, active = well fitted curve in the direction sought with a large enough effect; inconclusive = small, poorly fitted or top-dose-only effect, or another doubt; inactive = no such curve, though single readings can be large; an effect the other way counts as inactive or inconclusive. % is set by controls: 0 for no effect and ±100 for the full control effect; potency is the fitted concentration of half-maximal effect.

SMILES	Luc counter	VP16 counter	RORgamma inh
Cc1ccc2nc(SCC(=O)Nc3ccc4c(c3)CCC4)[nH]c2c1	-0.1%	11.2µM*	?
COc1cc(C(=O)NNC(=O)c2cc(C)[nH]n2)cc(OC)c1OC	1.4%	2.4%	-0.8%
CCN(CC)CCC(C)OC(c1ccccc1)c1ccccc1 (configuration not stated)	-0.6%	8.2%[10 µM]	-16.2%
O=C(N/N=C/c1cc([N+](=O)[O-])ccc1O)C1C2CCCCC21 (configuration not stated)	1.0%	2.82µM*	0.891µM*
CC1(C)CC2(CC(c3ccccc3F)c3ccc(O)c(O)c3O2)NC(=S)N1 (configuration not stated)	2.2%	3.7%	-14.0%
N#CC1=C2N=C(N)c3ccccc3N2C2=C(C(=O)CCC2)C1c1ccccc1F (configuration not stated)	.	1.0%	7.8%
CCN(CC)c1ccc(NC(=S)NC(=O)Cc2ccccc2)cc1	0.1%	2.51µM*	2.51µM*
Oc1ccc(Nc2nc(N3CCCC3)c3ccccc3n2)cc1	-1.1%	?	-2.0%
COc1ccc(OC)c(-c2csc(CCn3nc(C)cc3C)n2)c1	4.4%	4.5%	14.1µM*
CC[C@H](C)[C@H](NC(=O)[C@H](Cc1ccc(O)cc1)NC(=O)[C@H](Cc1cnc[nH]1)NC(=O)[C@H](CCCNC(=N)N)NC(=O)[C@H](CC(C)C)NC(=O)[C@H](C)NC(=O)[C@@H](N)CO)C(=O)N[C@@H](CC(N)=O)C(=O)N[C@@H](CC(C)C)C(=O)N[C@H](C(=O)N[C@H](C(=O)N[C@@H](CCCNC(=N)N)C(=O)N[C@@H](CCC(N)=O)C(=O)N[C@@H](CCCNC(=N)N)C(=O)N[C@@H](Cc1ccc(O)cc1)C(N)=O)[C@@H](C)O)[C@@H](C)CC	.	-3.4%	0.6%
CCOc1ccc(S(=O)(=O)NCCCl)cc1	4.7%	-18.2%	11.5%
C=CCN1/C(=C(\C#N)C2=NS(=O)(=O)c3ccccc32)N(C)c2ccccc21	-1.7%	?	11.2µM*
CC(C)(CO)NCC#Cc1ccccc1	-0.4%	-6.7%	5.8%
COc1ccccc1-n1c(-c2ccccc2)n[nH]c1=S	7.1%	?	7.08µM*
CCc1ccc(NC(=S)NC2CC3CCCC(C2)N3Cc2cccs2)cc1 (configuration not stated)	4.8%	12.6µM*	2µM*
Cc1ccc(-c2cccc(-c3cc(=O)oc4ccc(C(C)(C)C)cc34)c2)cc1	2.5%[39.9 µM]	-1.0%	2.2%
O=C(NC(=S)NNC(=O)c1ccco1)c1ccccc1	.	11.2µM*	11.2µM*
CC(=O)NC1(c2ccccc2)CCN(CC(=O)N2CCC(C)CC2)CC1	-0.8%	5.2%	0.3%
COc1cc(/C=N/NS(=O)(=O)c2ccc3ccccc3c2)ccc1OCc1ccc(C(=O)O)cc1	.	?	-44.8%
O=C(CSCCO)Nc1ccc(C23CC4CC(CC(C4)C2)C3)cc1	-3.9%	8.91µM*	-2.5%
O=c1cc(O)c2ccccc2n1Cc1ccccc1F	0.3%	-0.6%	3.6%
CCCCCC(=O)NNC(=O)c1c(O)c2ccccc2n(CC)c1=O	-0.2%	0.8%	43.0%
C/C(=N\NC(=O)c1ccc(Cl)cc1)c1cccc(NC(=O)C(C)C)c1	-6.4%	-6.2%	11.2µM*
COC(=O)CSc1nc(N)c2c3c(sc2n1)C(c1ccccc1)SC(c1ccccc1)C3 (configuration not stated)	-0.9%	11.2µM*	10µM*
O=C(Oc1c(Cl)cc(Cl)c2cccnc12)N1CCOCC1	4.7%	16.1%	-38.5%
SMILES	Luc counter	VP16 counter	RORgamma inh
Cc1ccc(-c2nc3cc(C)ccc3o2)cc1	?	14.1µM*	11.2µM*
O=C(O)c1cc(N/N=C/c2ccc3c(c2)OCO3)ccc1Cl	-2.0%	-15.4%	?
Cc1ccc(C(c2nnnn2C(C)(C)C)N(Cc2ccco2)Cc2cccs2)cc1 (configuration not stated)	0.4%	7.08µM*	10µM*
O=C(C1CC12CCCC2)N1CCC(CO)(Cc2ccccc2Cl)CC1 (configuration not stated)	0.7%	-0.5%	16.3%
Cn1c(=O)c2c([nH]c(OCc3ccc(Cl)cc3Cl)[n+]2Cc2ccc(F)cc2)n(C)c1=O	.	-10.1%	7.9%
CCOCCCNc1ccc(N2C(=O)C3CCCCC3C2=O)cc1[N+](=O)[O-] (configuration not stated)	-0.3%	-11.4%	26.7%
COc1ccc(C(=O)Nc2ccc(Nc3ccccc3)cc2)cc1OC	.	0.5%	20.2%[1.91 µM]
Nc1ccc2oc(-c3cccc4ccccc34)nc2c1	-5.6%	-9.9%	0.1%
CC(=O)Oc1ccc(/C=C/C(=O)CC2OC(Oc3cc(OC(C)=O)c4c(c3)O[C@@H](c3ccc(OC(C)=O)cc3)CC4=O)C(OC(C)=O)C(OC(C)=O)C2OC(C)=O)cc1 (some centres not stated)	2.0%	1.0%	13.6%
CC(C)NC(=O)C1CCN(C2CCN(C(=O)Cc3ccc4c(c3)OCO4)CC2)CC1	.	-7.9%	-21.3%
CCCN(CC(=O)Nc1ccccc1Br)CC(=O)Nc1ccc(F)c(F)c1F	0.9%	4.4%	-3.4%
Cc1ccc(NC(=O)Cn2c(=O)oc3cc(S(=O)(=O)N4CCC(C)CC4)ccc32)cc1C	3.0%	20µM*	2.9%
COC(=O)c1ccccc1NC(=O)NC1CC1	2.5%	-5.0%	3.9%
CCOc1ccc(C(=O)C(CCC(CN(C)C)C(=O)c2ccc(OCC)cc2)CN(C)C)cc1 (configuration not stated)	2.4%	-98.3%	10.0%[10 µM]

Source: PubChem BioAssay
